Source: PubChem BioAssay
hcDAF-12 act: H. contortus DAF-12 activation, primary screen; AID 652067; activation, % at 6.8 µM; 370,000 compounds, 1.4% hits; HEK293 hcDAF-12 lit1-tk-luc reporter, luminescence; 0% DMSO, 100% Δ7-dafachronic acid;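 active means activation above the mean of all tested compounds plus 3 SD, cut at about 5.5% in these data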;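 further: 100% = response to 3 µM Δ7-dafachronic acid high control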
DAX1 inh-1: DAX1 (NR0B1) inhibition, primary screen. HEK293T StAR-luciferase reporter, SF-1/DAX-1 repression relief. inhibition, % at 6.8 µM. 370,000 compounds, 1.1% hits;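 active means inhibition above the mean over all tested compounds plus 3 SD, cut at about 3.6% in these data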;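 further: 0% = DAX-1 cells with DMSO and 100% = cells lacking DAX-1 with DMSO; higher inhibition means more luminescence from relief of DAX-1 repression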
hgDAF-12 ag: hgDAF-12 agonism, primary luciferase screen. HEK293 GAL4-hgDAF12 UAS-luciferase reporter, agonist luminescence; normalized to butyrate control. 370,000 compounds, 1.8% hits. activation, % at 6.8 µM;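 active means activation above a cutoff set at the mean of all screened compounds plus 3 SD, cut at about 10% in these data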;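 further: 0% = DMSO wells and 100% = sodium butyrate wells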
ssDAF12 agonist: activates DAF-12 receptor from parasite S. stercoralis; HEK293 ssDAF-12/GRIP1 lit1-tk-luc reporter, luminescence; % of 3 µM dafachronic acid response; AID 652126; activation, % at 6.8 µM; 370,000 compounds, 1% hits;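 active means activation above the mean over all tested compounds plus 3 SD, cut at about 0.9% in these data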;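 further: 0% = DMSO-only wells and 100% = 3 µM delta7-dafachronic acid wells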
AHR activator: human AHR activation. P35869. AHR-responsive luciferase reporter cells, luminescence. activation, % at 5 µM. 320,000 compounds, 2.5% hits. AID 2796; in the data active means activation above about 47%;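 further: 0% = vehicle wells and 100% = reference agonist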
Target sequence (P35869 whole entry, looked up): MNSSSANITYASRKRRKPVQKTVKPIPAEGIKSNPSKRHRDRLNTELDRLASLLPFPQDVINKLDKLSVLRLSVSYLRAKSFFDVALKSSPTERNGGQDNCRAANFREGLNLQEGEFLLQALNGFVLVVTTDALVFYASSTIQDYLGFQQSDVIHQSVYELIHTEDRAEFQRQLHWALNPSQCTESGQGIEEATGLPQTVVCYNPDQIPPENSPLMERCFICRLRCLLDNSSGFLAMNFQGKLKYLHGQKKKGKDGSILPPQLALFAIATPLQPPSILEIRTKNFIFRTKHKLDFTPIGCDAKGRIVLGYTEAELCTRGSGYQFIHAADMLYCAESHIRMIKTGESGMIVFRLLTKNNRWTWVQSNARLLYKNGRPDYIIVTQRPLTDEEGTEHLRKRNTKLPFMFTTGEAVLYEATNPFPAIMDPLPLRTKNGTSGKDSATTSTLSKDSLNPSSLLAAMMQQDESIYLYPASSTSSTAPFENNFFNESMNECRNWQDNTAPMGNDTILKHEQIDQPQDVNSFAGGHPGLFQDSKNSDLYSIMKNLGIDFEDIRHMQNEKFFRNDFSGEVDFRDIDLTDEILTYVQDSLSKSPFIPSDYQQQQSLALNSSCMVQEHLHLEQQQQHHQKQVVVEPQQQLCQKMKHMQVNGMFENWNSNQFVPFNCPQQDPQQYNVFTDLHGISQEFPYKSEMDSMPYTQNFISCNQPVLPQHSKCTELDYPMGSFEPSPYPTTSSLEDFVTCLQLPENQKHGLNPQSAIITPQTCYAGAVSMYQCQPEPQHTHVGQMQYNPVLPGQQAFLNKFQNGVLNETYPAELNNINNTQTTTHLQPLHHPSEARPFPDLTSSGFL
DAX1 inh-2: NR0B1 (DAX1) inhibition | P51843 | HEK293 Gal4-DAX1 luciferase reporter, luminescence | inhibition, % at 6.75 µM | 340,000 compounds, 0.99% hits;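 active means inhibition above the mean over all tested compounds plus 3 SD, cut at about 4.2% in these data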;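 further: 0% = DAX1-transfected cells with DMSO and 100% = empty-vector control cells with DMSO; inhibition shows as a rise in luminescence from relieved DAX1 repression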
* hit, by the source's call. Most compounds without a hit are left out; they make up all but 5.7% or so of the library.

What do the screens show for `CCOc1ccc(CC(=O)N/N=C/c2cccnc2)cc1`?
hcDAF-12 act: -0.3; DAX1 inh-1: -0.3; hgDAF-12 ag: 0.6; ssDAF12 agonist: -1.6; AHR activator: 2.2; DAX1 inh-2: -1.6

How did Cc1ccc(Cl)cc1N1CCN(C(=O)Cc2c(C(=O)O)[nH]c3ccccc23)CC1 do in these assays?
hcDAF-12 act: 5.2; DAX1 inh-1: 0.1; hgDAF-12 ag: -2.4; ssDAF12 agonist: 1.2*; AHR activator: 7.8; DAX1 inh-2: 1.2

What do the screens show for `Cc1cccc(NC(=O)c2cccc(NC(=O)c3ccccc3)c2)n1`?
hcDAF-12 act: -2.3; DAX1 inh-1: -0.3; hgDAF-12 ag: -3.8; ssDAF12 agonist: -1.2; AHR activator: 33.7; DAX1 inh-2: -0.8

How did CCc1ccc2c(c1)C1(NN=C(c3ccc(C)cc3)S1)C(=O)N2 (centres undefined) do in these assays?
hcDAF-12 act: 0.9; DAX1 inh-1: 0.1; hgDAF-12 ag: 5.1; ssDAF12 agonist: 0.0; AHR activator: 54.6*; DAX1 inh-2: -1.4

What do the screens show for `CC(NC(=O)CN1C(=O)NC2(CCCCCC2)C1=O)c1ccccc1Cl` (centres undefined)?
hcDAF-12 act: -0.9; DAX1 inh-1: 0.8; hgDAF-12 ag: -0.7; ssDAF12 agonist: 1.1*; AHR activator: -1.3; DAX1 inh-2: 0.5

Results for CC(C)C1N=C(c2ccc3c(c2)OCO3)CC(c2ccccc2O)N1 (centres undefined) ?
hcDAF-12 act: 3.5; DAX1 inh-1: 0.0; hgDAF-12 ag: 1.0; ssDAF12 agonist: 0.1; AHR activator: 59.0*; DAX1 inh-2: -0.5

Results for COc1ccc(OC)c(S(=O)(=O)NCCO)c1 ?
hcDAF-12 act: -0.2; DAX1 inh-1: 0.4; hgDAF-12 ag: -1.6; ssDAF12 agonist: -0.9; AHR activator: 0.6; DAX1 inh-2: -0.6

How did CCn1nc(C)c(CNC(=O)Nc2ccc3c(c2)OCO3)c1C do in these assays?
hcDAF-12 act: 2.4; DAX1 inh-1: 2.3; hgDAF-12 ag: 3.3; ssDAF12 agonist: -1.0; AHR activator: 68.0*; DAX1 inh-2: 0.9

Results for Clc1ccc(NC2(c3nnnn3C3CCCCC3)CCCCC2)cc1 ?
hcDAF-12 act: -0.9; DAX1 inh-1: 0.0; hgDAF-12 ag: -0.2; ssDAF12 agonist: -1.4; AHR activator: 0.6; DAX1 inh-2: 4.7*

Results for CC(=O)Nc1ccc(Nc2nc(-c3sc(C)nc3C)cs2)cc1 ?
hcDAF-12 act: -3.6; DAX1 inh-1: -1.5; hgDAF-12 ag: -2.9; ssDAF12 agonist: -2.4; AHR activator: -3.4; DAX1 inh-2: -2.7

Results for Cc1ccc(NC(=O)/C=C/c2ccc(Cl)cc2)nc1 ?
hcDAF-12 act: -1.8; DAX1 inh-1: 1.1; hgDAF-12 ag: 10.3; ssDAF12 agonist: -1.9; AHR activator: 17.8; DAX1 inh-2: 0.5

How did O=C(NCc1ccncc1)c1nc(-c2cccs2)no1 do in these assays?
hcDAF-12 act: -2.1; DAX1 inh-1: -0.6; hgDAF-12 ag: 0.2; ssDAF12 agonist: -1.4; AHR activator: 11.3; DAX1 inh-2: 0.4

What do the screens show for `CCOc1ccc(C(=O)Nc2ccc(Cl)cn2)cc1Cl`?
hcDAF-12 act: 1.4; DAX1 inh-1: 2.9; hgDAF-12 ag: 12.6*; ssDAF12 agonist: -0.1; AHR activator: -3.1; DAX1 inh-2: 1.6

How did O=C(N/N=C/C1CCCCC1)c1ccccc1-n1cccc1 do in these assays?
hcDAF-12 act: -1.1; DAX1 inh-1: 1.7; hgDAF-12 ag: 2.6; ssDAF12 agonist: -0.9; AHR activator: 32.9; DAX1 inh-2: -0.1

How did Cc1nn(Cc2ccccc2)c(Cl)c1C(=O)NCc1ccc(C)n1C do in these assays?
hcDAF-12 act: -0.3; DAX1 inh-1: -0.2; hgDAF-12 ag: -1.1; ssDAF12 agonist: -1.6; AHR activator: 0.6; DAX1 inh-2: 3.2

What do the screens show for `Nc1[nH]c(N=NC(=O)c2ccc(F)cc2)c2ccccc12`?
hcDAF-12 act: 3.0; DAX1 inh-1: 1.6; hgDAF-12 ag: 4.1; ssDAF12 agonist: -0.8; AHR activator: 13.3; DAX1 inh-2: 1.0

How did O=C(Nn1c(-c2ccc(Br)cc2)nc2ccccc2c1=O)c1ccc([N+](=O)[O-])cc1 do in these assays?
hcDAF-12 act: 1.4; DAX1 inh-1: -0.5; hgDAF-12 ag: 1.7; ssDAF12 agonist: -0.4; AHR activator: 61.6*; DAX1 inh-2: -1.4

What do the screens show for `O=C(NC(=S)NNC(=O)[C@H]1C[C@@H]1c1ccccc1)c1ccc(F)cc1`?
hcDAF-12 act: 0.5; DAX1 inh-1: 0.1; hgDAF-12 ag: 3.6; ssDAF12 agonist: -1.3; AHR activator: 2.6; DAX1 inh-2: 0.1

What do the screens show for `O=C(CSc1nnnn1Cc1ccccc1)Nc1ccc2c(c1)OCCO2`?
hcDAF-12 act: -0.7; DAX1 inh-1: -0.5; hgDAF-12 ag: 0.5; ssDAF12 agonist: -1.4; AHR activator: 7.0; DAX1 inh-2: 1.4

What do the screens show for `CC1S/C(=N/N=C2CCC(C(C)(C)C)CC2)NC1=O` (centres undefined)?
hcDAF-12 act: 2.2; DAX1 inh-1: 2.4; hgDAF-12 ag: 12.1*; ssDAF12 agonist: 0.1; AHR activator: 9.6; DAX1 inh-2: 2.8

Results for CC1CN(CCOc2cccc(Oc3ccccc3)c2)CC(C)O1 (centres undefined) ?
hcDAF-12 act: -3.0; DAX1 inh-1: 0.0; hgDAF-12 ag: 1.4; ssDAF12 agonist: -1.4; AHR activator: 0.7; DAX1 inh-2: -1.4

Results for COc1ccc(NC(=O)c2oc3cc(C)c(C)cc3c2C)c(OC)c1 ?
hcDAF-12 act: -1.0; DAX1 inh-1: -0.3; hgDAF-12 ag: -0.4; ssDAF12 agonist: -1.4; AHR activator: 34.0; DAX1 inh-2: 0.3

What do the screens show for `COc1ccccc1C(=O)NCC(=O)Nc1ccc2c(c1)OCO2`?
hcDAF-12 act: -1.5; DAX1 inh-1: 0.1; hgDAF-12 ag: -1.2; ssDAF12 agonist: -0.8; DAX1 inh-2: -0.5

What do the screens show for `Cc1nc2ccccc2c(=O)n1NC(=O)c1ccc(Cl)cc1`?
hcDAF-12 act: -1.3; DAX1 inh-1: -0.8; hgDAF-12 ag: 5.3; ssDAF12 agonist: -1.1; AHR activator: 5.1; DAX1 inh-2: 2.3

How did O=S(=O)(c1ccccc1)C1CON(Cc2ccccc2)C1c1ccccc1 (centres undefined) do in these assays?
hcDAF-12 act: 0.0; DAX1 inh-1: 0.7; hgDAF-12 ag: 0.4; ssDAF12 agonist: -0.7; AHR activator: -2.0; DAX1 inh-2: 0.3

Results for Cc1cc(C)cc(NC(=S)Nc2cccc3ccccc23)c1 ?
hcDAF-12 act: 3.0; DAX1 inh-1: 0.1; hgDAF-12 ag: 2.0; ssDAF12 agonist: -0.7; AHR activator: 68.8*; DAX1 inh-2: 0.5

How did CC1=C(C(=O)OCC2CCCO2)C(c2coc3ccc(C)cc3c2=O)C2=C(CCCC2=O)N1 (centres undefined) do in these assays?
hcDAF-12 act: 4.3; DAX1 inh-1: 0.2; hgDAF-12 ag: -1.0; ssDAF12 agonist: 1.7*; AHR activator: 10.8; DAX1 inh-2: -1.8
